Luc counter: Kinase-Glo luciferase inhibition (counter-screen) | Q27757 | Kinase-Glo luciferase, ATP luminescence, 8 min | Potency, µM (top dose mostly 38.3 µM), inactives show top-dose activity change, negative = inhibition, usual class: inhibitors | 0.28% of 200,000 active | AID 1379; active = well fitted curve in the direction sought with a large enough effect; inconclusive = small, poorly fitted or top-dose-only effect, or another doubt; inactive = no such curve, though single readings can be large; an effect the other way counts as inactive or inconclusive; also: nearly all actives have a fitted effect of over 60% in size
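Kinase-Glo luciferase light output from ATP and luciferin was measured with 10 uM ATP, within the enzyme's linear range. Buffer: 50 mM imidazole pH 7.2, 50 mM KCl, 7 mM MgCl2, 0.01% Tween 20, 0.05% BSA; luminescence read after 8 min at ambient temperature.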
ALDH1A1 block: inhibitors of human aldehyde dehydrogenase 1A1 | P00352 | Purified ALDH1A1, NADH fluorescence, propionaldehyde substrate | Potency, µM (doses to about 75.3 µM), for inactives: top-dose activity, negative = inhibition, usual class: inhibitors | 7.3% of 220,000 active;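 also: plate controls were no enzyme wells and a reference inhibitor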
Target sequence (P00352 whole entry, looked up): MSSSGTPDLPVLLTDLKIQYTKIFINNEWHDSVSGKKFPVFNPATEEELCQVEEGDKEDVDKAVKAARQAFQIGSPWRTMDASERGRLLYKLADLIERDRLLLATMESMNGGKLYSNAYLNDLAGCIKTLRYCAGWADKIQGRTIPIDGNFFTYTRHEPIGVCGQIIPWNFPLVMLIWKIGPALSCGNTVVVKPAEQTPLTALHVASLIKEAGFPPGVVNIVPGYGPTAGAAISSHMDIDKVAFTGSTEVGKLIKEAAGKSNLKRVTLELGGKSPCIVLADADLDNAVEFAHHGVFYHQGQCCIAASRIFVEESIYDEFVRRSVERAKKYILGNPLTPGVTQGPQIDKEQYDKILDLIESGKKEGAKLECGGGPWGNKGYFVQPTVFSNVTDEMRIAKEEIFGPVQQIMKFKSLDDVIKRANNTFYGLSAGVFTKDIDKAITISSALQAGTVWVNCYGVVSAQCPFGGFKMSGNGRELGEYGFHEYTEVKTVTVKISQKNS
Lamin A splicing: changes lamin A minigene splicing in HeLa cells | HeLa LMNA splicing GFP/RFP minigene ratio, 48 h | Potency, µM (titrated, usually from 46.1 µM), for the others: top-dose ratio change, negative = inhibition, actives largely listed as inhibitors | 0.01% of 200,000 active | AID 1487; active = well fitted inhibition curve with a large enough effect in the signal ratio, with a control signal flat, not every such curve was filed as active; inconclusive = small, poorly fitted or top-dose-only effect, or effect the other way, or a change in a side signal; the % refers to the signal ratio
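S3 HeLa stable clones carrying a lamin A-EGFP splicing minigene plus DsRed2 were seeded at 600 cells/well in Opti-MEM with 2% FBS, pin-dosed and incubated 48 h at 37°C. Acumen cytometry (488 nm) gave the GFP/RFP total-intensity ratio.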
IMPase Li cell: IMPase inhibition in cells with lithium potentiation. Potency, µM (highest dose often 59.4 µM), for the others: at the top dose activity, negative = IMPase inhibition, actives largely listed as inhibitors. 0.35% of 210,000 active. CHO-M1 cells, IP1 TR-FRET (IP-One), carbachol + lithium; active = well fitted curve in the direction sought with a large enough effect; inconclusive = small, poorly fitted or top-dose-only effect, or another doubt; inactive = no such curve, though single readings can be large; an effect the other way counts as inactive or inconclusive;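 also: IP1 builds up when IMPase is blocked and the TR-FRET signal falls; plate controls were basal vehicle for no effect and high inhibitor control for full effect; nearly all actives have a fitted effect of over 50% in size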
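Concentration–response in CHO-M1 cells, lithium-potentiated; 30 min at 37C. IP1 detected by competitive TR-FRET after 10 min lysis at RT. Hill-fitted AC50.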
HPGD block: HPGD (human) dehydrogenase inhibition. P15428. purified HPGD, NADH fluorescence kinetic, PGE2 substrate. Potency, µM, inactives show at the highest dose activity change, negative = inhibition, usual class: inhibitors. 4.3% of 150,000 active
Target sequence (P15428 whole entry, looked up): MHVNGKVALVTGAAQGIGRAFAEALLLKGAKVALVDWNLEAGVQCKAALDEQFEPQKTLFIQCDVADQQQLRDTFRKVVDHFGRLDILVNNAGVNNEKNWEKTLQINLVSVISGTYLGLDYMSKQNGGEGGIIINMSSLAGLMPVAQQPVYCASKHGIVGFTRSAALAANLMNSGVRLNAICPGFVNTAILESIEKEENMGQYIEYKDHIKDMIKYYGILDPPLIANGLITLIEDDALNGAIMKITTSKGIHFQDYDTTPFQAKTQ
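NADH formation kinetics: reaction with 30 uM PGE2 and 1 mM NAD+ (final), 20 nM enzyme, Tris-HCl pH 8 with Tween 20, after 15 min compound preincubation at room temperature. Fluorescence change, last versus first of five reads.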
* = called active by the depositor; ? = inconclusive; . = no result shown; [ ] = remark or other dose. Hits are enriched below; roughly 9% of the tested compounds scored in any of these assays. Unless noted, calls follow the shape of the dose curve; as a rule, active = well fitted inhibition curve with a large enough effect (not every such curve was filed as active); inconclusive = small, poorly fitted or top-dose-only effect, or another doubt; inactive = no such curve, though single readings can be large or run the other way. Unless noted, % is scaled to controls: 0 for no effect and ±100 for the full control effect; potency is read from the fitted curve at half-maximal effect.

SMILES | Luc counter | ALDH1A1 block | Lamin A splicing | IMPase Li cell | HPGD block
Cc1ccc(C(=O)Nc2nnc(-c3ccc(C(C)(C)C)cc3)s2)cc1 | -2% | ? | 8% | 3.5µM* | ?
CCn1c(SCC(=O)NCc2ccco2)nc2ccccc2c1=O | -2% | -7% | . | 4% | .
CCN(CC)c1ccc(C=Nc2ccccc2)c(O)c1 | -7% | 3.5µM* | -9% | 20% | -28%
CCCCn1c(O)c(/C=C/C=C/C=Nc2ccccc2)sc1=S | 8.9µM* | 18µM* | ? | 1% | .
CN(CC(=O)Nc1ccc(S(=O)(=O)N2CCCC2)cc1)Cc1ccc(Cl)cc1Cl | -3% | ? | ? | 7% | -13%
O=C(Nc1ccc(F)cc1)C(c1ccccc1)N1CCN(S(=O)(=O)c2ccc3ccccc3c2)CC1 (stereo not drawn) | 1% | ? | -4% | 8% | -15%
Cc1ccnc(NC(=O)CCC(=O)N(CC(=O)NC(C)(C)C)c2ccc3c(c2)OCCO3)c1 | 0% | 11% | 6%[46 µM] | 4% | .
COc1ccccc1NS(=O)(=O)c1ccc(Cl)c(NC(=O)CN2C(=O)c3ccccc3C2=O)c1 | 0% | -17% | -6% | -2% | -17%
CCN(CC)S(=O)(=O)c1ccc(N=NC2=C(O)CCCC2=O)cc1 | . | ? | -7% | . | .
CS(=O)(=O)N1CCN(c2ccccc2NC(=O)C(c2ccccc2)c2ccccc2)CC1 | -4% | 6.3µM* | 3% | 28%[38.3 µM] | -9%
Cc1ccc(C(=O)CC2(O)C(=O)N(Cc3ccccc3)c3ccccc32)o1 (stereo not drawn) | 1% | 0.71µM* | -1% | 20%[38.3 µM] | -12%
O=C(OCn1ncc(Cl)c(Cl)c1=O)c1cccc(C(F)(F)F)c1 | 4% | 0.63µM* | ? | -20%[38.3 µM] | 18µM*
S=c1[nH]nc(-c2ccccc2)n1Cc1ccccc1 | 1% | 18µM* | 11% | -8%[38.3 µM] | ?
CSCCC(NC(=O)c1ccc(C)o1)C(=O)O (stereo not drawn) | -2% | 16µM* | 11% | -3%[38.3 µM] | -11%
COc1cc(C(=O)NCCC(=O)NC(C)C)cc(OC)c1OC | 0% | -4% | 24%[46 µM] | -3% | .
CC1=C(C(=O)OC(C)C)C(c2cccc([N+](=O)[O-])c2)n2c(cc(=O)[nH]c2=S)N1 (stereo not drawn) | 1% | 8% | ? | 13% | 28µM*
O=c1c2cc([N+](=O)[O-])ccc2nc(CN2CCN(c3ccccn3)CC2)n1-c1ccccc1F | 0% | 14µM* | . | 2% | .
C[C@H](c1ccccc1)N1C(=O)[C@H]2[C@@H]3[C@H](O)[C@H](O)CC(=O)[C@H]3CC[C@H]2C1=O | . | 9%[13.5 µM] | . | . | .
COc1cccc(N=C(N)N)c1 | 0% | 8% | . | 6% | .
C=C1C2CC[C@]3(CCC4[C@@]5(C)CCC[C@@]4(CN(CCO)C5)[C@@H]3C2)[C@@H]1O (stereo partly drawn) | 2% | -4% | . | 5% | -3%
O=C(COC(=O)c1ccc(CO)cc1)Nc1ccc(OC(F)F)cc1 | 2% | 6% | -17%[46 µM] | 0% | .
Cn1c(Cc2csc(N)n2)nnc1SCC(=O)NCc1ccccc1 | -1% | 28µM* | 1% | 12%[38.3 µM] | -10%
N#Cc1c(NC(=O)CSc2ncc(-c3ccccc3)n2CC2CCCO2)sc2c1CCCC2 (stereo not drawn) | 0% | ? | ? | -10%[38.3 µM] | -14%
CCCCCC(=O)N(O)C1CC(=O)N(c2ccccc2)C1=O (stereo not drawn) | 0% | 0.79µM* | ? | -5%[38.3 µM] | 16µM*
Cc1cc(C)nc(-n2nc(C)cc2NC(=O)CNC2CCCCC2)n1 | 1% | ? | 3% | 2%[38.3 µM] | -9%
SMILES | Luc counter | ALDH1A1 block | Lamin A splicing | IMPase Li cell | HPGD block
O=P(O)(O)CP(=O)(O)O | -4% | 4% | 12% | -9%[38.3 µM] | -6%
COc1ccc(C(=O)CCN2CCCCCC2)cc1 | -4% | 0.063µM* | ? | 1%[38.3 µM] | -16%
Cc1ccc(N(C(=O)Nc2ccccc2)C2=NCC(C)S2)cc1 (stereo not drawn) | -1% | -6% | 1% | 14%[38.3 µM] | 11µM*
CC(=O)NC1C(O)C[C@@](O)(C(=O)O)OC1[C@@H](O)C(O)CO (stereo partly drawn) | -4% | 5% | 4% | 8% | 2%
O=C1/C(=N/n2cnnc2)c2ccccc2N1Cc1ccccc1 | 5% | 0.089µM* | 21% | 24%[38.3 µM] | -19%
COc1ccc(NCC(=O)N/N=C/C(C)c2ccccc2)cc1 (stereo not drawn) | 4% | ? | -4%[46 µM] | 9% | .
CN(C)c1ccc(SC#N)cc1 | . | 13µM* | . | . | .
CS(=O)(=O)N1CCC[C@@]2(CCN(C(c3ccccc3)c3ccccc3)C2)C1 | -1% | -12% | . | 24% | -4%
CCOC(=O)c1ccc(/C=C2/C=C(c3ccccc3)N(c3ccc(Cl)c(C(=O)O)c3)C2=O)cc1 | -6% | 11µM* | ? | -3% | -23%
CCOc1c(Br)cc(/C=C2/SC(=O)N(CC(=O)N3CCCC3)C2=O)cc1OC | 4% | 2% | -3% | -8% | -21%
C=CCOc1c(Cl)cc(CNc2nccs2)cc1OC | -2% | 13µM* | -2%[46 µM] | 5% | .
CC(C)Oc1ccc(C(=O)CCN2CCCCC2)cc1 | -2% | 0.071µM* | -19% | 23% | -11%
CN(CC(=O)N1CCCCCC1)S(=O)(=O)c1cccc2cccnc12 | -4% | ? | 0% | -1%[38.3 µM] | -15%
COc1ccc(Nc2ncnc3c2cnn3Cc2ccccc2)cc1 | -2% | 8.9µM* | ? | 0%[38.3 µM] | 22µM*
Cc1sc(NC(=O)c2sc3nc4c(C)cccc4cc3c2N)c(C#N)c1C | -5% | 2.8µM* | 1% | -20%[38.3 µM] | 7.1µM*
Nc1cnccc1C(=O)O | -1% | ? | . | 15% | .
COc1ccc(CCNC(=O)COC(=O)COc2ccc(Cl)cc2)cc1OC | -1% | 9% | -16%[46 µM] | 8% | .
COC(=O)CSC(C(=O)Nc1ccc(C)c(C)c1)c1ccccc1 (stereo not drawn) | 2% | 10µM* | 0% | 1%[38.3 µM] | -23%
O=C1C=CC2=C3c4cc(O)c(O)cc4C[C@@]3(O)COC2=C1 | -2% | -1% | . | 15% | 11µM*
Cc1nn(-c2ncc(C(F)(F)F)cc2Cl)c(=O)n1-c1ccccc1F | 2% | 4% | . | 3% | .
CN(C)C(=O)n1nnnc1Cc1ccc(-c2ccccc2)cc1 | 3%[39.9 µM] | 1µM* | . | 12% | -11%
COc1cc(OC)cc(C(=O)Nc2nnc(NC(=S)Nc3ccccc3)s2)c1 | 2% | 22µM* | ? | 5% | -20%
COc1ccc(C(=O)CCN2CCN(c3ccccc3F)CC2)cc1 | -1% | 0.13µM* | . | 11% | .
CCCCCC(CC(=O)O)C(=O)O (stereo not drawn) | 1% | -3% | . | -3% | 1%
CCOc1ccc(CCNC(=O)CSc2cc(=O)n(C)c3ccccc23)cc1OCC | 0% | 0% | ? | 2% | -11%
COc1ccc(OCC(=O)OCc2cc(=O)n3nc(-c4cccs4)sc3n2)cc1 | . | . | 6%[46 µM] | . | .
